# BAZ2B inh: qHTS Assay for Inhibitors of BAZ2B | Bromodomain adjacent to zinc finger domain protein 2B (Homo sapiens), Q9UIF8 | AlphaScreen BAZ2B-H3K14Ac peptide displacement | Potency, µM (top dose mostly 114 µM), inactives show top-dose activity change, negative = inhibition, usual class: inhibitors | actives 4.4% (n = 360,000) | AID 504333, 2011; note: % is set by controls: 0 for no effect and ±100 for the full control effect; nearly all actives have a fitted effect of over 60% in size
#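 Protein-peptide AlphaScreen: BAZ2B 50 nM, b-H3K14Ac 50 nM, 1x PBS pH 7.4 + 0.01% Tween-20. Preincubation 30 min RT; cpd 30 min RT (top 110 uM); beads 20 min RT, light-protected.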
# L3MBTL1 block: qHTS Assay for the Inhibitors of L3MBTL1. AlphaScreen L3MBTL1–H3K9me1 peptide binding. Potency, µM (series often up to 57.1 µM), inactives show top-dose activity, negative = inhibition, usual class: inhibitors. actives 0.66% (n = 230,000); note: % is set by controls: 0 for no effect and ±100 for the full control effect; nearly all actives have a fitted effect of over 60% in size
#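 AlphaScreen proximity signal between nickel-chelate acceptor and streptavidin donor beads (final 10 ug/mL) reports binding of 50 nM L3MBTL1 to 75 nM biotin-H3 K9me1 peptide; complex incubated with compounds 30 min at room temperature; cefsulodin titration as control.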
# G9a inh: qHTS Assay for Inhibitors of Histone Lysine Methyltransferase G9a; G9a H3K9 monomethylation, AlphaScreen, 2 h; Histone-lysine N-methyltransferase EHMT2 (Homo sapiens), Q96KQ7; Potency, µM (top dose mostly 102 µM), for inactives: top-dose activity, negative = inhibition, most hits filed as inhibitors; actives 8.8% (n = 350,000); note: % is set by controls: 0 for no effect and ±100 for the full control effect; nearly all actives have a fitted effect of over 75% in size
#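 G9a (20 nM) preincubated 15 min RT with compounds, then 500 nM biotinylated H3K9 peptide and 20 uM SAM added; 2 h RT reaction. Monomethyl-H3K9 product detected by AlphaScreen with anti-H3K9me1 antibody, streptavidin donor and anti-rabbit IgG acceptor beads.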
# HP1b binding inh: HTS for Inhibitors of HP1-beta Chromodomain Interactions with Methylated Histone Tails. AlphaScreen HP1-beta / biotin-H3K9me3 peptide binding. actives 0.56% (n = 390,000). Potency, µM (titrated, usually from 114 µM), inactives show at the top dose activity change, negative = inhibition, usual class: inhibitors. Chromobox protein homolog 1 (Homo sapiens), P83916; note: nearly all actives have a fitted effect of over 70% in size
#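 HP1-beta protein (50 nM final) preincubated 30 min at room temperature with biotinylated H3(1-18)K9me3 peptide (50 nM) in PBS pH 7.4, 0.01% Tween-20, then compound added for 30 min. AlphaScreen streptavidin donor/nickel chelate acceptor beads (10 ug/mL final), 30 min dark, luminescence read.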
# GLS inhibitor: qHTS for Inhibitors of Glutaminase (GLS); Potency, µM (highest dose often 45.5 µM), for the others: at the highest dose activity change, negative = inhibition, usual class: inhibitors; GLS enzymatic activity, qHTS titration; actives 0.21% (n = 410,000); note: % is set by controls: 0 for no effect and ±100 for the full control effect
#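 Glutamate formation by hKGA was monitored fluorometrically using coupled glutamate oxidase, HRP and Amplex Red. Substrate was added as 1 mM L-glutamine solution; incubation was 30 min at RT after an initial read.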
# JMJD2A Tudor inh: qHTS Assay for Inhibitors of JMJD2A-Tudor Domain; Lysine-specific demethylase 4A (Homo sapiens), O75164; AID 504339, 2011; AlphaScreen JMJD2A-Tudor / H3K4me3 peptide binding; Potency, µM (series often up to 114 µM), for inactives: at the top dose activity change, negative = inhibition, actives largely listed as inhibitors; actives 4.4% (n = 390,000); note: % is set by controls: 0 for no effect and ±100 for the full control effect; nearly all actives have a fitted effect of over 50% in size
# * hit, by the source's call; ? = inconclusive; · = no result shown; [ ] = remark or other dose. Sampled rows, rich in hits. Any-hit rate of the full collection: about 10%. Calls come from the whole dose curve; as a rule, active = well fitted curve in the direction sought with a large enough effect; inconclusive = small, poorly fitted or top-dose-only effect, or another doubt; inactive = no such curve, though single readings can be large; an effect the other way counts as inactive or inconclusive. Potency is the fitted concentration of half-maximal effect.
SMILES,BAZ2B inh,L3MBTL1 block,G9a inh,HP1b binding inh,GLS inhibitor,JMJD2A Tudor inh
COc1cc(N=c2ssnc2Cl)cc(OC)c1OC,28.2µM*,6.0%,?,28.0%,?,?
Cc1cc2c(s1)c1cnn(Cc3c(Cl)ccc(C)c3F)c(=O)c1n2C,·,·,·,·,·,-26.7%
CCOc1ccc(OCc2cccc(C(=O)Nc3ccc(CN4CCCCC4)cc3)c2)cc1,?,-10.6%,20µM*,?,6.9%,?
CC(N)C(=O)NC(C(=O)N1CCCC1C(=O)NC(c1ccccc1)c1ccccc1)C(C)C (stereo not given),-2.8%,15.3%,8.5%[2.33 µM],22.8%,14.6%,89.1µM*
O=C(Nc1nnc(C(F)(F)F)s1)c1ccc(Br)s1,-12.5%,4.5%,50.1µM*,7.5%,-19.5%,-35.8%
COc1ccc(C(=O)NC2CCSc3ccccc32)cc1 (stereo not given),-20.3%,·,19.5%,16.6%,9.8%,-7.4%
CCc1nnc(N/N=C/c2ccccc2F)n1N,?,·,?,35.7%,?,-1.3%
COc1ccc(N(CC(=O)NCCc2ccccc2)S(=O)(=O)c2ccc(OC)c(OC)c2)cc1,3.7%,·,-7.2%[59 µM],20.0%,1.0%,-18.0%
COc1ccc(NC(=O)CNC(c2ccccc2)c2ccccc2)cc1,79.4µM*,2.6%,·,?,1.9%,20µM*
COc1ccccc1OCC(=O)Nc1ccc(S(=O)(=O)N2CCOCC2)cc1,-2.9%,·,79.4µM*,-11.8%,2.9%,-24.4%
COc1ccc(/C=C/C(=O)Nc2ccc3nc4c(c(Nc5ccc(OC)c(OC)c5)c3c2)CCCC4)cc1,8.91µM*,·,8.91µM*,?,2.1%,22.4µM*
Cc1ccc(S(=O)(=O)N2CC=C(C(=O)NCc3ccccc3)CC2)cc1,-0.4%,-2.9%,39.8µM*,43.0%,1.8%,-4.1%
COc1ccc(-c2csc(NCc3ccco3)n2)cc1,50.1µM*,-3.3%,39.8µM*,?,19.4%,79.4µM*
Cc1ccc(C2(C)NC(=O)N(CC(=O)NCCC3=CCCCC3)C2=O)cc1 (stereo not given),14.7%,·,?,58.9%,-12.0%,-14.8%
CCN(c1ccccc1C)S(=O)(=O)c1nnc(NC(=O)c2ccc(OC)c(OC)c2)s1,-2.8%,·,0.9%[59 µM],15.8%,8.0%,-19.4%
COc1ccc2c(c1)C(=O)[C@@H](O)[C@H](c1ccc(OC)c(Br)c1)O2,89.1µM*,1.9%,-3.3%,66.2%,0.3%,2.2%
O=C(NCc1ccc2c(c1)OCO2)c1cccc(C(=O)NCc2ccc3c(c2)OCO3)c1,·,-5.7%,17.7%[59 µM],22.8%,-3.9%,-21.2%
COc1ccc(O)c(-c2c(-c3ccc(Cl)cc3)n[nH]c2C)c1,?,-21.0%,25.1µM*,-32.5%,27.9%,?
COc1ccc(-c2[nH]ncc2CN2CCCC(C(=O)c3cccc(OC)c3)C2)cc1 (stereo not given),-3.9%,-8.8%,44.7µM*,16.9%,3.7%,-25.9%
CC(C)(C)c1ccc(C(=O)NNc2cc(N3CCCCC3)nc(N3CCCCC3)n2)cc1,10µM*,-2.7%,-33.1%[59 µM],7.08µM*,19.2%,?
